Laboratory results reported in PubChem BioAssay AID1863 (Southern Research Specialized Biocontainment Screening …, 2009).
The campaign covered roughly 300,000 compounds. About 480 (0.16%) were called active.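 The calls were made as follows: active = inhibition over 29.93%, a cutoff 3 SD above the screen mean, later confirmed by dose response; inconclusive = inhibition over 29.93% but no dose response follow-up; inactive = inhibition at most 29.93% or unconfirmed.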 Only a sample is shown. Potency and affinity values are given separately.

Test: PhoP-dependent GFP reporter repression – Salmonella Typhimurium, primary screen (AID 1863);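 also: 0% = low Mg2+ inducing control and 100% = high Mg2+ repressing control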
Settings: S. Typhimurium PhoP-regulated promoter GFP reporter, 4 h; at 50 µM; active compounds read high

inhibition, inactive:
CCOC(=O)C1=C(O)/C(=C/c2cccc(OC)c2O)N=C1C -9.18%
Cn1c(CCCNC(=O)c2cccs2)nc2ccccc21 -1.8%
Cc1ccc(NC(=O)c2ncc(Cl)c(Cl)c2Cl)cc1C 2%
O=c1[nH]c(=O)n(C2OC(CO)C(O)C2O)cc1Br (stereo unspecified) 3.95%
Nc1cn(C2OC(CO)C(O)C2O)c(=O)[nH]c1=O (stereo unspecified) 3.77%
Cc1cc(CNC(=O)c2cccnc2Cl)c2ccccc2n1 1.03%
CC[n+]1c(/C=C/C=C/N(C(C)=O)c2ccccc2)sc2ccccc21 -10.1%
CCN1/C(=C/c2ccc3cc(C)ccc3[n+]2CC)Sc2ccccc21 -133%
CCN1/C(=C/C=C/C=C/C=C/c2sc3ccccc3[n+]2CC)Sc2ccccc21 -8.59%
CCN1/C(=C\C=C(C(C)=O)C(C)=O)Sc2ccccc21 -11.4%
CC[n+]1c(/C=C(\C)SC)sc2ccccc21 0.17%
CC[n+]1c(/C=C/Nc2ccccc2)sc2ccccc21 -20.8%
CC[n+]1c(/C=C/C=C/N(C(C)=O)c2ccccc2)sc2cc(OC)ccc21 -71.7%
CC[n+]1c(/C=C(/C)SC)sc2ccccc21 0.31%
COCCN1CCC(CNCc2c(C(=O)N3CCCCC3)nc3c(C)cccn23)C1 (stereo unspecified) -11.8%
CCOc1ccccc1CN1CCN(Cc2ccon2)CC1CCO (stereo unspecified) -9.77%
COc1ccc2c(CC(=O)Nc3ccc(OC)c(S(=O)(=O)N4CCOCC4)c3)coc2c1 4.59%
O=C(NCC(O)COc1ccc([N+](=O)[O-])cc1)c1ccccc1 (stereo unspecified) -9.65%
Clc1ccc(CNCCC2=CCCCC2)cc1 18.9%
Cc1ccc(CNCCC2=CCCCC2)cc1 -46.6%
O=C(NC1CC1)c1c[nH]c2ccc(S(=O)(=O)Nc3cccc(C(F)(F)F)c3)cc2c1=O 14.8%
CCn1cc(C(=O)NCCc2ccccc2)c(=O)c2cc(F)c(N3CCN(C)CC3)cc21 -0.827%
CCn1cc(C(=O)NCc2ccccc2)c(=O)c2cc(F)c(N3CCN(C(=O)c4ccco4)CC3)cc21 6.24%
CCn1cc(C(=O)O)c(=O)c2cc(F)c(N3CCN(C(=S)NC(=O)c4ccccc4Br)CC3)cc21 8.64%
C=CCNC(=O)c1cn(CC)c2cc(N3CCN(C(=O)c4ccco4)CC3)c(F)cc2c1=O 5.05%
CCC(CO)NC(=O)c1ccccc1C(F)(F)F (stereo unspecified) 2.52%
O=C(O)C1C2CCC(O2)C1C(=O)Nc1ccccc1Br (stereo unspecified) -9.38%
COC(=O)c1ccccc1NC(=O)C1CCN(C(=O)Cc2ccccc2)CC1 3.37%
CCOC(=O)COc1c(Br)cc(/C=C2\SC(=O)N(CC(=O)N3CCCC3)C2=O)cc1OC 5.47%
COc1ccc(N(C(=O)CNC(=O)c2cccs2)C(C(=O)NC2CCCC2)c2ccncc2)cc1 (stereo unspecified) -0.95%
Cc1nc2nc3c(cn2n1)C(=O)CC(C)(C)C3 -6.32%
CC(C)n1c(SCC(=O)NC2CC2)nnc1-c1ccco1 3.76%
CCOC(=O)CSc1nc2c(c(=O)n1-c1ccc(OCC)cc1)SCC2 -4.68%
COc1ccc(C(=O)c2no[n+]([O-])c2C(=O)c2ccc(OC)cc2)cc1 -73.5%
Cc1ccc(C(=O)c2no[n+]([O-])c2C(=O)c2ccc(C)cc2)cc1 -26.5%
Cc1ccc(S(=O)(=O)NN2C(=O)c3ccccc3NC2c2ccccc2O)cc1 (stereo unspecified) 2.27%
Cc1onc(-c2ccccc2)c1C(=O)NC(=S)NNC(=O)c1ccccc1O 18.4%
Cc1onc(-c2ccccc2)c1C(=O)NC(=S)NNC(=O)c1ccc(O)cc1 -7.99%
CC(C)[C@@H](COc1ccccc1)N1CCN(Cc2ccccc2)CCC1=O 11.4%
Cc1ccc(N(CC(=O)NC2CCCCC2)C(=O)CNC(=O)c2cccs2)cc1 5.02%
CNC[C@H](CC1CCCCC1)NC[C@H](CO)NCCc1cccc(C(F)(F)F)c1 13%
CNC[C@H](CC1CCCCC1)NC[C@H](CO)NCC1(c2ccccc2)CC1 5.82%
Cc1ccccc1NC(=O)NC1(C(=O)NCc2ccco2)CCCCC1 -5.56%
Cc1cccc(NC(=O)CSc2nnc(-c3ccncc3)n2CC2CCCO2)c1 (stereo unspecified) 0.37%
Clc1ccc2[nH]c3c(NCCN4CCOCC4)ncnc3c2c1 -2.52%
Clc1ccc2[nH]c3c(NCC4CCCO4)ncnc3c2c1 (stereo unspecified) 17.8%
COc1ccc(NC(=O)CSc2cc(C(=O)c3nccn3C)c3ccccc3n2)cc1 3.48%
CCOc1ccc(NC(=O)c2cc(Cl)nc3ccccc23)cc1 1.03%
C=CCNc1nc(Nc2ccccc2F)nc(OCC)n1 -4.99%
COc1ccccc1Nc1nc(NCc2ccco2)c2ccccc2n1 48%
Cc1ccccc1Nc1nc(NCc2ccco2)c2ccccc2n1 25.6%
OCCNc1nc(NCc2ccccc2)c2ccccc2n1 3.19%
Oc1ccccc1Nc1nc(NCc2ccccc2)c2ccccc2n1 -0.55%
Fc1ccccc1-c1nc(NCc2ccco2)c2ccccc2n1 -13.7%
Cc1ccc(-c2nc(NCc3ccco3)c3ccccc3n2)cc1 23.9%
CCc1noc(C)c1C(=O)Nc1ncc(C)s1 2.49%
CCC(Oc1ccccc1)C(=O)Nc1nc2ccccc2[nH]1 (stereo unspecified) -3.54%
Cc1ccc2cc(C(c3nnnn3C3CCCC3)N(Cc3ccco3)Cc3cccs3)c(=O)[nH]c2c1 (stereo unspecified) -2.55%
CN1CCc2c(sc3nc(NCCO)n(-c4cccc(Cl)c4)c(=O)c23)C1 -3.53%
CC(Oc1ccccc1)C(=O)N=C1SC2CS(=O)(=O)CC2N1c1ccc(F)cc1 (stereo unspecified) -3.91%
O=S(=O)(Nc1nc2ccccc2nc1NCC1CCCO1)c1ccc(F)cc1 (stereo unspecified) 6.59%
Cc1cc2ncn(/N=C/c3ccc([N+](=O)[O-])s3)c2cc1C -6.99%
Cc1cccc(C)c1NC(=O)CNCC(=O)Nc1c(C)cccc1C 0.56%
O=C(O)c1cccc(NC(=O)c2ccc3c(c2)C(=O)N(CC2CCCO2)C3=O)c1 (stereo unspecified) -1.15%
Cc1ccc(C)c(NC(=O)CCC(=O)N/N=C/c2cc([N+](=O)[O-])ccc2O)c1 8.86%
O=C(CSc1ccccn1)N/N=C/c1cccc([N+](=O)[O-])c1 0.8%
COc1cc([N+](=O)[O-])cc(/C=N/NC(=O)CSc2ccccn2)c1O 24.8%
O=[N+]([O-])c1ccc(/C=N/Nc2ccccn2)cc1 4.65%
O=C(CSc1nc2ccccc2s1)N/N=C/c1ccccc1C(=O)O -5.31%
Cc1cc(Cl)ccc1NC(=O)CCC(=O)N/N=C/c1cc([N+](=O)[O-])ccc1O 12.1%
O=[N+]([O-])c1cccc(/C=N/Nc2ccccn2)c1 -2.55%
O=C(CSc1nc2ccccc2s1)NCc1cc([N+](=O)[O-])ccc1O -4.94%
O=C1CCc2cc(NS(=O)(=O)c3ccccc3)cc3c2N1CCC3 3.44%
CCOC(=O)C1(Cc2ccc(Cl)cc2)CCN(C2CCC2)CC1 -6.48%
CC(C)c1nc(SCC(=O)Nc2cccc(S(N)(=O)=O)c2)n[nH]1 -17.9%
COc1ccc(CC(=O)Nc2nc(-c3ccccc3)c(C(C)=O)s2)cc1OC 5.08%
COc1ccc(S(=O)(=O)N2CCC(C(=O)NCCCc3ccccc3)CC2)cc1 -11.5%
CC(C)N=C(N)N=C(N)Nc1ccc(Cl)cc1 -0.65%
NC(N)=NC(=S)Nc1ccc(Cl)cc1 -3.56%
O=C(NCc1ccccc1)c1cncc(Br)c1 3.01%
CC1CCC2(CC1)NC(=O)N(CC(=O)c1cn(CCC#N)c3ccccc13)C2=O (stereo unspecified) -10.8%
Cc1cc(C)n2nc(C(=O)OCC(=O)c3c[nH]c4ccccc34)nc2n1 10.2%
COc1ccc(CNC(=O)CSc2nnc(NC(=O)C3CC3)s2)cc1 -0.4%
Oc1c(Cl)cc(Cl)cc1/C=N/Nc1ncc(Br)cn1 6.58%
Oc1ccc(/C=N/Nc2nccnc2Cl)cc1 5.13%
Oc1ccccc1/C=N/Nc1ncc(Br)cn1 -2.93%
Oc1ccccc1/C=N/Nc1nccnc1Cl 25.1%
Cc1ccccc1-n1c(SCC(=O)N/N=C/c2sccc2C)nc2ccccc2c1=O -15.1%
Cc1nn2c(-c3ccc(S(=O)(=O)N4CCN(C)CC4)o3)nnc2c2ccccc12 1.51%
Cc1cc2c(cc(C(=O)NCc3cccnc3)n2Cc2ccc(Cl)cc2)o1 13%
COc1ccc(N2CCOCC2)c(NC(=O)c2cccnc2)c1 0.01%
CCN(Cc1cn2cccnc2n1)C1CCCCC1 -4.78%
Cc1nc2ccc(Cl)cc2nc1C -3.83%
Cc1nc(N)nc(Cl)c1Cc1ccc(Cl)cc1 2.03%
O=[N+]([O-])c1cc2c(cc1CN1CCN(c3ccc(F)cc3)CC1)OCO2 -3.23%
CCOc1ccc(-c2nc(S(=O)(=O)c3ccccc3)c(NC)o2)cc1 -1.53%
